# Assay results as given in ChEMBL document CHEMBL1961873, “Compounds: GSK PKIS; Assays: Nanosyn kinase panel” (2012).
# What was measured:
# [1] = target: T1, Inhibitor of nuclear factor kappa-B kinase subunit epsilon (Homo sapiens) (UniProt Q14164); conditions: at 1 µM;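 note: reported values are averaged percent inhibition figures against human IKKε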
# T1 sequence (whole entry): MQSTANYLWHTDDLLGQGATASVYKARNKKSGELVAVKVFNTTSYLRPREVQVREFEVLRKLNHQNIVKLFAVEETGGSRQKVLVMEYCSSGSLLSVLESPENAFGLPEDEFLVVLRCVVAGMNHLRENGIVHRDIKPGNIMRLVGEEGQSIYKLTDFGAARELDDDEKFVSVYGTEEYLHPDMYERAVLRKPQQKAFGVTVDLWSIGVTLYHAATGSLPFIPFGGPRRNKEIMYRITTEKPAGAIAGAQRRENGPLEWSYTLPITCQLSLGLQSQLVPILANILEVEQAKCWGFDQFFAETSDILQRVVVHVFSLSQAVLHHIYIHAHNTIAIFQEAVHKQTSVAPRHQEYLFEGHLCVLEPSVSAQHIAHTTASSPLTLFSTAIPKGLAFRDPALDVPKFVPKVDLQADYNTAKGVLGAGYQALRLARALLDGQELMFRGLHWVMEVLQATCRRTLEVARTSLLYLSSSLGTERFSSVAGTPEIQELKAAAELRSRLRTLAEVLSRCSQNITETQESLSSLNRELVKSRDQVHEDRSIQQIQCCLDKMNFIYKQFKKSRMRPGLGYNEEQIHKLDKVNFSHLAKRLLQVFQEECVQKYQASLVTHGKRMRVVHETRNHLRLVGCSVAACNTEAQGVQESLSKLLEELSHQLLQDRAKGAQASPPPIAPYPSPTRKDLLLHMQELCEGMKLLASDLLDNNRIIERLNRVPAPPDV
# [2] = target: T2, Serine/threonine-protein kinase Nek1 (Homo sapiens) (UniProt Q96PY6); conditions: at 0.1 µM
# T2 sequence (whole entry): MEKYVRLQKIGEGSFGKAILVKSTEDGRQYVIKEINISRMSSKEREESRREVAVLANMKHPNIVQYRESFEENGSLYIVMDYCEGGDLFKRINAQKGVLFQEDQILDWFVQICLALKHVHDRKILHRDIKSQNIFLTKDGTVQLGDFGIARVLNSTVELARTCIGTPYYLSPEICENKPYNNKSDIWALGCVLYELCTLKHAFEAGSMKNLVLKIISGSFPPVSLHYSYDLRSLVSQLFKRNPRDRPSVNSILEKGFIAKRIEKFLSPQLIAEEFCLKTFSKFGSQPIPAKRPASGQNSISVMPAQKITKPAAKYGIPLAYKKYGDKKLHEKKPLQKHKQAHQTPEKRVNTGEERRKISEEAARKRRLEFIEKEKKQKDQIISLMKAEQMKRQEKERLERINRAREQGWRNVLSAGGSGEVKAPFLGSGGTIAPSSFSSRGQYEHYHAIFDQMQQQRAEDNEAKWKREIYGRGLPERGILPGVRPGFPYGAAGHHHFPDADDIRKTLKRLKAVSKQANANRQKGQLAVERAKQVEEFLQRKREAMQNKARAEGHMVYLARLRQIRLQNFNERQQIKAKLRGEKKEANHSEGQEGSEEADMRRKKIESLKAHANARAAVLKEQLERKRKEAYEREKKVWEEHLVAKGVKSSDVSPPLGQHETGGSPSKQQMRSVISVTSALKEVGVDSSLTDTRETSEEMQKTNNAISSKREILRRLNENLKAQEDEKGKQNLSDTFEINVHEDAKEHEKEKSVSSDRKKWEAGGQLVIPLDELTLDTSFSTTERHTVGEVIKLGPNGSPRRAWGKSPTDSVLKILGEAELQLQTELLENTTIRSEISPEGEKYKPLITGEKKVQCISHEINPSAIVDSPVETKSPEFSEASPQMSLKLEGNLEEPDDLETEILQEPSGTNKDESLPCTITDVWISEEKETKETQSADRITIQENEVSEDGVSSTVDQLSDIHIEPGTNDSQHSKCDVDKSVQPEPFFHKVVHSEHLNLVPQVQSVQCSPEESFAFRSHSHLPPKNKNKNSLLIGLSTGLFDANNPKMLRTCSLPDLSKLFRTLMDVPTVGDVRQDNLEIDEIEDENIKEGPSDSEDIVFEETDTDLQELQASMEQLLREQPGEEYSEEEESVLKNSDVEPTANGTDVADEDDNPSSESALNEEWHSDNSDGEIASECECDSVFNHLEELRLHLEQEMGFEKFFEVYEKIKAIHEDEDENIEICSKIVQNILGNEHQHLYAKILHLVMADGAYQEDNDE
# [3] = target: T2, Serine/threonine-protein kinase Nek1 (Homo sapiens); conditions: at 1 µM
# [4] = target: T3, Serine/threonine-protein kinase Nek2 (Homo sapiens) (UniProt P51955); conditions: at 0.1 µM
# T3 sequence (whole entry): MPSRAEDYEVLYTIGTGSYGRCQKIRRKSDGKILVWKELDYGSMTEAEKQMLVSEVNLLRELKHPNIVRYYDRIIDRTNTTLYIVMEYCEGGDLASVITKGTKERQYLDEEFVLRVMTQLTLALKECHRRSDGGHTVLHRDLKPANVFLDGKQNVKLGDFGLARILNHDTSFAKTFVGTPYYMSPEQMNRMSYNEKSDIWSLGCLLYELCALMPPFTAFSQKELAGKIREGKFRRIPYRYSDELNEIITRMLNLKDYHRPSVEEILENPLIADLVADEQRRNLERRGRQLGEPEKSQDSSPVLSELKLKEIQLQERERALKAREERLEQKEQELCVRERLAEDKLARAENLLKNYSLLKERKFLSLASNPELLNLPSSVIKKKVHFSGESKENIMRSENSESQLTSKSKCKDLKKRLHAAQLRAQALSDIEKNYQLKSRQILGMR
# [5] = target: T3, Serine/threonine-protein kinase Nek2 (Homo sapiens); conditions: at 1 µM
# [6] = target: Serine/threonine-protein kinase Nek6 (Homo sapiens) (UniProt Q9HC98); conditions: at 0.1 µM
# [7] = target: Serine/threonine-protein kinase Nek6 (Homo sapiens) (UniProt Q9HC98); conditions: at 1 µM
# [8] = target: Serine/threonine-protein kinase Nek7 (Homo sapiens) (UniProt Q8TDX7); conditions: at 0.1 µM
# [9] = target: Serine/threonine-protein kinase Nek7 (Homo sapiens) (UniProt Q8TDX7); conditions: at 1 µM
# [10] = target: T4, Serine/threonine-protein kinase Nek9 (Homo sapiens) (UniProt Q8TD19); conditions: at 0.1 µM
# T4 sequence (whole entry): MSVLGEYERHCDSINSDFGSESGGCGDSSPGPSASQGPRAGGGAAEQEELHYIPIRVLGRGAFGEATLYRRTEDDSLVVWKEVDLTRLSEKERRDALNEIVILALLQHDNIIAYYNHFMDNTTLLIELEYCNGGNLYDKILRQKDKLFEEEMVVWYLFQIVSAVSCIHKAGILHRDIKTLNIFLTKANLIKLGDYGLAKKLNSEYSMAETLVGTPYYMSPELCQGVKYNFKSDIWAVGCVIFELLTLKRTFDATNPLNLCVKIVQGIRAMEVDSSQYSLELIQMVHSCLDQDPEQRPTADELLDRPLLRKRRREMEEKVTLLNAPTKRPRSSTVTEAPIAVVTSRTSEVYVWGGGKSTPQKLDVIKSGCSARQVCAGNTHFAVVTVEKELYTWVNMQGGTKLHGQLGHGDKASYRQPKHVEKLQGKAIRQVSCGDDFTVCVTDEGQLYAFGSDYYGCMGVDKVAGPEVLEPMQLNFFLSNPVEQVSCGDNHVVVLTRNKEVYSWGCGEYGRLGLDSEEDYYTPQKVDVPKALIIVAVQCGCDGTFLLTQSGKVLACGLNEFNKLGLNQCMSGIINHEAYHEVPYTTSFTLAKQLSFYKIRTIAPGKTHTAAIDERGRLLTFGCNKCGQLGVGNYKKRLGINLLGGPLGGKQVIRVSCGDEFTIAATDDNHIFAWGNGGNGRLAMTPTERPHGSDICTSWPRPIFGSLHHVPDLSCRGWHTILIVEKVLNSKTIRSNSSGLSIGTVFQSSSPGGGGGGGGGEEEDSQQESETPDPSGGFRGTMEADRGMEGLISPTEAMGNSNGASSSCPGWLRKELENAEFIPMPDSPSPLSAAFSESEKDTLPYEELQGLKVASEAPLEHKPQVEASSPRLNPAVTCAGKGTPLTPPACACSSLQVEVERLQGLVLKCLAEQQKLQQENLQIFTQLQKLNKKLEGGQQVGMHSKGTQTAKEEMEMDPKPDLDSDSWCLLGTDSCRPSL
# [11] = target: T4, Serine/threonine-protein kinase Nek9 (Homo sapiens); conditions: at 1 µM
# [12] = target: Serine/threonine-protein kinase PLK1 (Homo sapiens) (UniProt P53350); conditions: at 0.1 µM
# [13] = target: Serine/threonine-protein kinase PLK1 (Homo sapiens) (UniProt P53350); conditions: at 1 µM
# [14] = target: T5, Dual specificity protein kinase TTK (Homo sapiens) (UniProt P33981); conditions: at 0.1 µM
# T5 sequence (whole entry): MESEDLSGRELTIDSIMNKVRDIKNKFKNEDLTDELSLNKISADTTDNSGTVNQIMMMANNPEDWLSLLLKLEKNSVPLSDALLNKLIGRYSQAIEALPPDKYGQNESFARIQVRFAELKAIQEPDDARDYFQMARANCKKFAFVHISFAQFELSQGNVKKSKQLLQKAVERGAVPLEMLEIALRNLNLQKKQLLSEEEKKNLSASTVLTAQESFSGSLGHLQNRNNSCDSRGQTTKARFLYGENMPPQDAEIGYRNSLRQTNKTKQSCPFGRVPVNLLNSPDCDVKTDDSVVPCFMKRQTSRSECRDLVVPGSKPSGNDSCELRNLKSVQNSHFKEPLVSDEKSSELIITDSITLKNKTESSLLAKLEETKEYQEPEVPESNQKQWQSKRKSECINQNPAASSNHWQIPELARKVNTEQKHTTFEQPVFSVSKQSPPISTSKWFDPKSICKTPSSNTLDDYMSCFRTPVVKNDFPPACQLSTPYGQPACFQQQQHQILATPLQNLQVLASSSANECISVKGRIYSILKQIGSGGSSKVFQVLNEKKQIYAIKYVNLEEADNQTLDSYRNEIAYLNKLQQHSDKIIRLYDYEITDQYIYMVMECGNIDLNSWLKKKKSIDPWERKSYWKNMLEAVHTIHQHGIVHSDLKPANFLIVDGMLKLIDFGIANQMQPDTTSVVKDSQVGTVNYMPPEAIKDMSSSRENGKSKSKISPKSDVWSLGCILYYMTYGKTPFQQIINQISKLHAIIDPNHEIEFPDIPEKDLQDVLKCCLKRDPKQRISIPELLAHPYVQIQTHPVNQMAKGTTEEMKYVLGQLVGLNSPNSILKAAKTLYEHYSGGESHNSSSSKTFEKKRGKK
# [15] = tested on: T6, Receptor-type tyrosine-protein kinase FLT3 (Homo sapiens), P36888 [D835Y]; conditions: at 1 µM
# T6 sequence (whole entry): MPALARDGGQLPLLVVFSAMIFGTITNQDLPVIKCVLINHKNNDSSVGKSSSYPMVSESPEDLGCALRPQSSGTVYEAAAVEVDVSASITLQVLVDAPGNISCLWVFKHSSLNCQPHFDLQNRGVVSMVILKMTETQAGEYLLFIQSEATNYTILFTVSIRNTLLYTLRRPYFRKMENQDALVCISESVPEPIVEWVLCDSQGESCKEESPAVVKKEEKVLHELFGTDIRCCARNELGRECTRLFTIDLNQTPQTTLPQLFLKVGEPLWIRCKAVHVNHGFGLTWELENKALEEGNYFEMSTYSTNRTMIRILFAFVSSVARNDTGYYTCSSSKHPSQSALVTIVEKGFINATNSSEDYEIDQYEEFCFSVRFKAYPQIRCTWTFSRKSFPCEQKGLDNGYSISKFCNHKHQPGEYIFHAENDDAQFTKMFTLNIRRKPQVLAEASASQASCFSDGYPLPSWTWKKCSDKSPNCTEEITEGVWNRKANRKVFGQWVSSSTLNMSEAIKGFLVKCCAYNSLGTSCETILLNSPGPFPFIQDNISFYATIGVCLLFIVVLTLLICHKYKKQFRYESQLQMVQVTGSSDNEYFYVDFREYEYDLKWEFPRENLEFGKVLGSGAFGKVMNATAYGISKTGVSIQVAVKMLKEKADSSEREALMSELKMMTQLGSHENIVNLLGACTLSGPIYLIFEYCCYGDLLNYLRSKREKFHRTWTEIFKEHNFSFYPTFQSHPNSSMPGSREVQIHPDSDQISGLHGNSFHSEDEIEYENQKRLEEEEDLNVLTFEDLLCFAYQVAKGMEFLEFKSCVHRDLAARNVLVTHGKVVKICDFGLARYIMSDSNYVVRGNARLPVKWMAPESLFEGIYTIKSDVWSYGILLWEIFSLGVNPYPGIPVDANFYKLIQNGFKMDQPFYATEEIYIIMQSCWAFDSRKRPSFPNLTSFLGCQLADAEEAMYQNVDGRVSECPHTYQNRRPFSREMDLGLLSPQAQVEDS
# [16] = target: Vascular endothelial growth factor receptor 3 (Homo sapiens) (UniProt P35916); conditions: at 0.1 µM
# [17] = target: Vascular endothelial growth factor receptor 3 (Homo sapiens) (UniProt P35916); conditions: at 1 µM
# [18] = target: Macrophage colony-stimulating factor 1 receptor (Homo sapiens) (UniProt P07333); conditions: at 0.1 µM
# [19] = target: Macrophage colony-stimulating factor 1 receptor (Homo sapiens) (UniProt P07333); conditions: at 1 µM
# [20] = target: Tyrosine-protein kinase Fyn (Homo sapiens) (UniProt P06241); conditions: at 0.1 µM
# Chain of Tyrosine-protein kinase Fyn (Homo sapiens) (P06241 2-537 limits assumed): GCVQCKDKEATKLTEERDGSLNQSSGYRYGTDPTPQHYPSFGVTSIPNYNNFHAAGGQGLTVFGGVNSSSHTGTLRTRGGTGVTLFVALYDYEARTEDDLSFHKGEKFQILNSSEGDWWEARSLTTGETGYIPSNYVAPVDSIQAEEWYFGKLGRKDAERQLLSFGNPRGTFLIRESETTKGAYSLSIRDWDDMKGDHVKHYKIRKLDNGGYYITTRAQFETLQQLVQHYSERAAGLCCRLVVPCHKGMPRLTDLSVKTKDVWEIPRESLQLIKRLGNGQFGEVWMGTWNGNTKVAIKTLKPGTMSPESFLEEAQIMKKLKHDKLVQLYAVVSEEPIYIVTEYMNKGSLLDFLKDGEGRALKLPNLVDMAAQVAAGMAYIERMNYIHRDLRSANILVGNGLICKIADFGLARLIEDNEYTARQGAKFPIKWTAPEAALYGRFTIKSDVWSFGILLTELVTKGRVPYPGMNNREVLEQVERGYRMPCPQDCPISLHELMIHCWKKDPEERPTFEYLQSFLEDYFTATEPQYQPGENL
# Chain of Serine/threonine-protein kinase Nek6 (Homo sapiens) (Q9HC98 whole entry): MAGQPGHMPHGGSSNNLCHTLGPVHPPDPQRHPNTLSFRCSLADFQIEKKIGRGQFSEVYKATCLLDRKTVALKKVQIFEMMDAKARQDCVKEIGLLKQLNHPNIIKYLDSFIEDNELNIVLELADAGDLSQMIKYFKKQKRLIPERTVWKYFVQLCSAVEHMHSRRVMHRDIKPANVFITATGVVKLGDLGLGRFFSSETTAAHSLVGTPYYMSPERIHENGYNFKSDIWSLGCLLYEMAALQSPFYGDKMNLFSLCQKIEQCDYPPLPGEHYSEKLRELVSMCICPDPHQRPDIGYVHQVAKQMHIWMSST
# Chain of Serine/threonine-protein kinase Nek7 (Homo sapiens) (Q8TDX7 whole entry, looked up): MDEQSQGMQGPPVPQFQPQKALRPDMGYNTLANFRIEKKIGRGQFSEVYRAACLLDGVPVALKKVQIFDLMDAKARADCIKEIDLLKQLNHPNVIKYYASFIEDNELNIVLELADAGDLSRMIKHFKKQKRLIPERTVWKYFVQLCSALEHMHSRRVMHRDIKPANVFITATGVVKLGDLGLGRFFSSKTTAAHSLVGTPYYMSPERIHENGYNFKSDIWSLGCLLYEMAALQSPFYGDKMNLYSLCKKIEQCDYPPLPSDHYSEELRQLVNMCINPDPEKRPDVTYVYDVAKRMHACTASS
# Chain of Serine/threonine-protein kinase PLK1 (Homo sapiens) (P53350 whole entry): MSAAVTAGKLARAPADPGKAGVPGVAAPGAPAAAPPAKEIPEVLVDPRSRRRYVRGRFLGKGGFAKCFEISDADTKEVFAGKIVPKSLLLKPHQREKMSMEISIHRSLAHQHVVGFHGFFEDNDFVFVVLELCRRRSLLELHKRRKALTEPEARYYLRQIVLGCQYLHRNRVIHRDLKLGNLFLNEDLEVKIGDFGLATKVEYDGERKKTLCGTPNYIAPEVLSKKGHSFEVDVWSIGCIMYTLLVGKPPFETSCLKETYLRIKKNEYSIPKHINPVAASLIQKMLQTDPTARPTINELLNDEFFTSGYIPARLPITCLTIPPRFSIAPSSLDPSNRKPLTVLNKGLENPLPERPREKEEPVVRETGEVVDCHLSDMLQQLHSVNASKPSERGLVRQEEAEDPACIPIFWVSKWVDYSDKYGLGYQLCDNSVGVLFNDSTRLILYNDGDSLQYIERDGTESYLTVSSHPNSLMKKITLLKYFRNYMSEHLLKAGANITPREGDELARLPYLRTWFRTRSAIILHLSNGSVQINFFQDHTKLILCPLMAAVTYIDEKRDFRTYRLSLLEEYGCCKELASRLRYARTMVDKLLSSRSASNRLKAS
# Chain of Vascular endothelial growth factor receptor 3 (Homo sapiens) (P35916 whole entry): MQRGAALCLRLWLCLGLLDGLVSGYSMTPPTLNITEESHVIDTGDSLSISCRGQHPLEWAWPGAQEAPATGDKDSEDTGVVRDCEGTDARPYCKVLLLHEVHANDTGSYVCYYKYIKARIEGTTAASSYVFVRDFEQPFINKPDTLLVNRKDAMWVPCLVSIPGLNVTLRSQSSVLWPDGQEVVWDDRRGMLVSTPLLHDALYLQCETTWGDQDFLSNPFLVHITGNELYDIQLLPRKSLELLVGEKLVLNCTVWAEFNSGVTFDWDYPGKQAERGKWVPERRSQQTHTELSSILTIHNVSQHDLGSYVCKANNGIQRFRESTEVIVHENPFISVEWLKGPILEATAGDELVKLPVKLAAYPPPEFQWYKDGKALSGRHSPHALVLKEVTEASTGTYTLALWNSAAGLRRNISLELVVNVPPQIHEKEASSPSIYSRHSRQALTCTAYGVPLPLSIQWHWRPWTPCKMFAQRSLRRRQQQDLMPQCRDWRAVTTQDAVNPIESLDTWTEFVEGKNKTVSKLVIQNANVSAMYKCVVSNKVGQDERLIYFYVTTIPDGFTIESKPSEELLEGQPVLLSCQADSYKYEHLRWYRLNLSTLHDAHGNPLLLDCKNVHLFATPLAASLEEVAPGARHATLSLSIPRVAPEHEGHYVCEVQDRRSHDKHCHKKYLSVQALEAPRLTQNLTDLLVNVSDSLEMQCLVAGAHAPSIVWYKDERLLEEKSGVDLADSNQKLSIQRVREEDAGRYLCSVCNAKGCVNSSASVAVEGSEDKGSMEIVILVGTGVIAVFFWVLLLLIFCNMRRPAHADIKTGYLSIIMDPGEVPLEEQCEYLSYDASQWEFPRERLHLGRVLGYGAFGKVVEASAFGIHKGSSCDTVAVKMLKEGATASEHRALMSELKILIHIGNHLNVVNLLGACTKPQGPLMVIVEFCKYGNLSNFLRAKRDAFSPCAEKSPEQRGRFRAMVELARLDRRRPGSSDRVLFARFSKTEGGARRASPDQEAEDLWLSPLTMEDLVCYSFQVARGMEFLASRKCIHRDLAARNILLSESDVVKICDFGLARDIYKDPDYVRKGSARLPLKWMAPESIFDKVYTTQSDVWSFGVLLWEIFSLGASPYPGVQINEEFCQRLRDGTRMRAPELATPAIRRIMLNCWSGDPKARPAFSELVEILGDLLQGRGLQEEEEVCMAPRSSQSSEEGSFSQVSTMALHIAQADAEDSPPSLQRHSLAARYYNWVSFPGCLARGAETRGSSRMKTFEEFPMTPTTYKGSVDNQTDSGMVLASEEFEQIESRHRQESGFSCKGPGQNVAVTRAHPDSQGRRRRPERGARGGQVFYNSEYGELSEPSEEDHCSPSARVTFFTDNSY
# Chain of Macrophage colony-stimulating factor 1 receptor (Homo sapiens) (P07333 whole entry): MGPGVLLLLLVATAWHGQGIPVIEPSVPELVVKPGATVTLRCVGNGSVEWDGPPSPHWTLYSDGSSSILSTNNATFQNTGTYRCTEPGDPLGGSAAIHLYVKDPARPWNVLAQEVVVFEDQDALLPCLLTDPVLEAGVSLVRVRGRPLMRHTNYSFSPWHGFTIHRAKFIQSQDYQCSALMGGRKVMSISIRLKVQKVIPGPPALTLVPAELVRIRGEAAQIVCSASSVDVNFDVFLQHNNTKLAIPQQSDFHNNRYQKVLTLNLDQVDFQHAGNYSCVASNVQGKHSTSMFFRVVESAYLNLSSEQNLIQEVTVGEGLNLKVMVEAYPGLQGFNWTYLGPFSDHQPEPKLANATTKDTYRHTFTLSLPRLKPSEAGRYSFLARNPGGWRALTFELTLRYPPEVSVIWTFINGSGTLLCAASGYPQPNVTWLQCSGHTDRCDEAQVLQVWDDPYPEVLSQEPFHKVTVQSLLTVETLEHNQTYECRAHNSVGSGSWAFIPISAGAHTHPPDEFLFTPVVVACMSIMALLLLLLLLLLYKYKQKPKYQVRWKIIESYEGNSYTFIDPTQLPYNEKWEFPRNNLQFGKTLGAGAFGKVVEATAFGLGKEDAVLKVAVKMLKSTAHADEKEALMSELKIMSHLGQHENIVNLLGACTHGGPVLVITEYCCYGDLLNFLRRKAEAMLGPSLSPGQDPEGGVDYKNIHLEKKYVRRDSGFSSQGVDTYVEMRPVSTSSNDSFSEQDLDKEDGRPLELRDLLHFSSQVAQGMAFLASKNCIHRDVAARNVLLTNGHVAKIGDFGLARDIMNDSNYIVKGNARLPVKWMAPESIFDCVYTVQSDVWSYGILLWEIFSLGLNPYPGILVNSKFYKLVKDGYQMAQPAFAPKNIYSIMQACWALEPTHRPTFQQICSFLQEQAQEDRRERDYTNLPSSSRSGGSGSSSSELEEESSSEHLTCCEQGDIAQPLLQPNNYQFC
Compound,inhibition [1] [%],inhibition [2] [%],inhibition [3] [%],inhibition [4] [%],inhibition [5] [%],inhibition [6] [%],inhibition [7] [%],inhibition [8] [%],inhibition [9] [%],inhibition [10] [%],inhibition [11] [%],inhibition [12] [%],inhibition [13] [%],inhibition [14] [%],inhibition [15] [%],inhibition [16] [%],inhibition [17] [%],inhibition [18] [%],inhibition [19] [%],inhibition [20] [%]
Nc1nonc1-c1nc2cnccc2n1C1CCCCC1,16.2,-1.33,0.56,-2.06,-7.26,0.47,-0.88,0.07,-0.97,-5.44,-2.86,-2.48,-0.5,-1.57,19.7,4.11,16.7,27.4,76.3,2.06
COc1cc(C=NNc2ncnc3c2cnn3Cc2ccccc2)ccc1O,-4.1,-1.23,-0.61,-5.42,-5.26,-0.58,-3.89,-6.27,-2.54,3.47,-0.84,-3.5,-2.85,-6.4,2.91,0.12,0.41,14.5,58.7,6.12
